Results taken from PubChem BioAssay AID1159580 (chemical genetic matrix, 2015).
In all, about 5,500 compounds went through this assay and about 2,000 (36%) were called active. Not shown: some 18% with an inconclusive outcome. Rule as the data show it: active = normalized growth mostly below about 0.91 (no sharp cut-off); inconclusive = no clear call, values can overlap the other calls; inactive = mostly above about 0.92. Some of the results follow.

Assay: chemical genetic growth profiling, strain panel (AID 1159580);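 also: tested at 20 µM; growth read once vehicle control cultures reached saturation at 30 °C; 1 = growth at the plate median or of vehicle wells; lower values mean less growth of the strain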
Conditions: S. cerevisiae deletion strains, growth OD
[1] = locus YAL013W, strain DEP1, stronger effect = lower value
[2] = locus YDR150W, strain NUM1, stronger effect = lower value
[3] = locus YGR078C, strain PAC10, stronger effect = lower value
[4] = locus YNL153C, strain GIM3, stronger effect = lower value
[5] = locus YPL241C, strain CIN2, stronger effect = lower value

Measured: normalized growth

Nc1ccc(C(=O)/C(=C\c2cccc([N+](=O)[O-])c2)C(=O)c2ccc(-c3ccccc3)cc2)cc1
inactive: [1] 0.99 | locus YBR229C, strain ROT2, stronger effect = lower value 0.984 | locus YDL101C, strain DUN1, stronger effect = lower value 0.997 | [2] 0.975 | locus YEL061C, strain CIN8, stronger effect = lower value 0.999 | [3] 0.997 | locus YHR030C, strain SLT2, stronger effect = lower value 0.869 | locus YHR087W, strain rtc3, stronger effect = lower value 0.993 | locus YJL187C, strain SWE1, stronger effect = lower value 1 | locus YJR043C, strain POL32, stronger effect = lower value 0.979 | locus YJR075W, strain HOC1, stronger effect = lower value 0.997 | locus YKL190W, strain CNB1, stronger effect = lower value 0.997 | locus YLR039C, strain RIC1, stronger effect = lower value 1 | locus YLR058C, strain SHM2 (second series), stronger effect = lower value 0.987 | locus YLR085C, strain ARP6, stronger effect = lower value 0.877 | locus YLR262C, strain YPT6, stronger effect = lower value 0.915 | locus YML094W, strain GIM5, stronger effect = lower value 0.993 | locus YMR219W, strain ESC1, stronger effect = lower value 0.988 | locus YMR263W, strain SAP30, stronger effect = lower value 1.01 | [4] 0.966 | locus YNL298W, strain CLA4 (second series), stronger effect = lower value 0.936 | locus YNL322C, strain KRE1, stronger effect = lower value 0.971 | locus YNR030W, strain Alg12, stronger effect = lower value 0.955 | locus YPL055C, strain LGE1, stronger effect = lower value 1 | [5] 0.949 | locus YPR135W, strain CTF4, stronger effect = lower value 0.945

CCN1C[C@]2(C)CC[C@H](O)[C@@]34C5C[C@@H]6[C@@H](OC)C[C@@](O)(C5[C@H]6O)[C@@H](CC23)C14 (some centres not stated)
inactive: [1] 1.01 | locus YAL040C, strain CLN3, stronger effect = lower value 1 | locus YCL061C, strain MRC1 (second series), stronger effect = lower value 1 | [2] 0.996 | locus YDR363W, strain ESC2, stronger effect = lower value 1.03 | locus YER002W, strain NOP16, stronger effect = lower value 1.01 | [3] 0.999 | locus YGR229C, strain SMI1, stronger effect = lower value 1.02 | locus YMR307W, strain GAS1, stronger effect = lower value 0.999 | locus YNL128W, strain TEP1, stronger effect = lower value 1 | [4] 1.01 | locus YNL175C, strain NOP13, stronger effect = lower value 1.01 | locus YNL197C, strain WHI3, stronger effect = lower value 1.01 | locus YNL224C, strain SQS1, stronger effect = lower value 0.997 | locus YOR083W, strain WHI5 (second series), stronger effect = lower value 1.01 | [5] 1
